Test results as given in PubChem BioAssay (NCATS).
Records with an inconclusive call do not appear. A number with no mark means an inactive call. Active and inactive are the calls of the source. Calls come from the whole dose curve; as a rule, active = well fitted cell-killing curve with a large enough effect; inconclusive = small, poorly fitted or top-dose-only effect, or effect the other way; inactive = no such curve, though single readings can be large or run the other way.

Assay: qHTS of pediatric cancer cell lines to identify multiple opportunities for drug repurposing: Confirmatory screen for Rh30 cells (AID 1347126); note: nearly all actives have a fitted effect of over 55% in size
Conditions: Rh30 rhabdomyosarcoma cell viability; series mostly up to 45.9 µM; activity change, negative = cytotoxic: at the top concentration
Description: Drug repurposing or repositioning has been offered as a strategy for drug development in oncology programs. This approach has special potential for childhood cancers and other rare or orphan diseases, where the expected return on new drug development has been a disincentive to pharmaceuticals.
In this project we exploit the poly-pharmacology of drugs to discover new indications via phenotypic screening of a panel of 19 well-characterized cell lines derived from solid tumors seen in children and adolescents. The goal is to identify approved drugs with previously unrecognized anticancer properties that has the potential to reveal new mechanisms and biological processes involved in carcinogenesis or drug resistance. We employed a titration-based paradigm (quantitative high-throughput screening or qHTS), where all compounds were tested at multiple concentrations for their effect on cell viability. Concentration-response curves (CRCs) were derived directly from the primary screen, and both potency and efficacy values were used to identify compounds with robust bioactivity profiles. We screened the NIH Chemical Genomics Center (NCGC) Pharmaceutical Collection (NPC) and Mechanism Interrogation Plate (MIPE) small molecule collections of approved and investigational compounds against these cell lines; and measured metabolically active cells after 48 hours of compound treatment as a proxy for cell viability.
Assay Submitter: Nathalia J. Martinez, National Center for Advancing Translational Sciences, National Institutes of Health, Rockville, MD, USA; email: natalia.martinez@nih.gov
[1] Shen, M et al. Quantitative high-throughput phenotypic screening of pediatric cancer cell lines identifies multiple opportunities for drug repurposing. Oncotarget 2017 Dec 19;9(4):4758-4772. PMID 29435139.
The cells were obtained from University of North Carolina (UNC), Pediatric Preclinical Testing Program (PPT), and Coriell Institute (CI).
qHTS cell viability assay:
Cells were assayed in growth media at a density of 500-1,000 cells/well. Five microliters of cells were dispensed into 1,536-well, white, solid-bottom, TC-treated plates (Greiner Bio One) using a multidrop dispenser and incubated at 37 degrees C, 5% CO2, under a humidified atmosphere for 5 hours. Twenty-three nanoliters of compounds and controls (neutral control DMSO or positive control bortezomib at final concentration of 2.3 µM) were subsequently transferred by Kalypsys pintool. For primary screens, the MIPE collection was tested at 11-point dilutions (final concentrations range from 0.78 nM to 46 µM) and the NPC collection at 8-point dilutions (final concentrations range from 0.59 nM to 46 µM). Compounds tested in follow-up screens were assayed at 11-point dilutions. Cells were incubated for 48 hours, followed by addition of 3 µL of CellTiter-Glo (Promega). After a 15 min incubation at room temperature, samples were analyzed for luminescence intensity using a ViewLux High-throughput CCD imager equipped with clear filters.
% is set by controls: 0 for no effect and ±100 for the full control effect; potency is the fitted concentration of half-maximal effect.

Row | Compound | activity change, negative = cytotoxic [%] | Potency
1 | COc1cc(CNC(=O)CCCCC=CC(C)C)ccc1O | -0.611 | –
2 | CC(C)CN(C[C@@H](O)[C@H](Cc1ccccc1)NC(=O)O[C@H]1CO[C@H]2OCC[C@H]21)S(=O)(=O)c1ccc(N)cc1 | 9.22 | –
3 | CCN(CCO)CCCOc1ccc2c(Nc3cc(CC(=O)Nc4cccc(F)c4)[nH]n3)ncnc2c1 | 0.425 | –
4 | CCC(=O)N1CCN(c2ccc(-n3c(=O)ccc4cnc5ccc(-c6cnc7ccccc7c6)cc5c43)cc2C(F)(F)F)CC1 | 23.9 | –
5 | Cc1ccc(C(=O)N(CCCN)[C@@H](c2nc3cc(Cl)ccc3c(=O)n2Cc2ccccc2)C(C)C)cc1 | – | 38000 nM (active)
6 | Cc1ccccc1-n1c(Cn2nc(-c3cccc(O)c3)c3c(N)ncnc32)nc2cccc(C)c2c1=O | – | 13100 nM (active)
7 | COc1ccc(-c2ccc3ncc4c(c3c2)n(-c2ccc(N3CCNCC3)c(C(F)(F)F)c2)c(=O)n4C)cn1 | – | 293 nM (active)
8 | CC(C)(C)c1[nH]cnc1C=c1[nH]c(=O)c(=Cc2ccccc2)[nH]c1=O | – | 20.2 nM (active)
9 | CC[C@H](NC(=O)[C@H](C)NC)C(=O)N1C[C@@H](O)C[C@H]1Cc1c(-c2[nH]c3cc(F)ccc3c2C[C@H]2C[C@H](O)CN2C(=O)[C@H](CC)NC(=O)[C@H](C)NC)[nH]c2cc(F)ccc12 | 13.6 | –
10 | CCNC(=O)c1noc(-c2cc(C(C)C)c(O)cc2O)c1-c1ccc(CN2CCOCC2)cc1 | – | 73.7 nM (active)
11 | CCC(=O)OCC(=O)[C@@]1(OC(=O)CC)[C@@H](C)C[C@@H]2[C@H]3CCC4=CC(=O)C=C[C@]4(C)[C@@]3(F)[C@@H](O)C[C@@]21C | -14.8 | –
12 | CO[C@H]1/C=C\O[C@@]2(C)Oc3c(C)c(O)c4c(O)c(c5c(nc6cc(C)ccn65)c4c3C2=O)NC(=O)C(C)=CC=C[C@H](C)[C@H](O)[C@@H](C)[C@@H](O)[C@@H](C)[C@H](OC(C)=O)[C@H]1C | 7.73 | –
13 | C=C1[C@H](n2cnc3c(=O)[nH]c(N)nc32)C[C@H](O)[C@H]1CO | 13.1 | –
14 | CON(C)C(=O)N1N=C(c2cc(F)ccc2F)S[C@]1(CCCN)c1ccccc1 | 7.82 | –
15 | Cc1cc(CS(=O)(=O)c2ccccc2)cc(OCc2ccc(CN3CCC[C@H]3CO)cc2)c1 | -13.3 | –
16 | NC(N)=Nc1nc(CSCCC(N)=NS(N)(=O)=O)cs1 | 15.1 | –
17 | Nc1ccc(-c2ccc3ncc4ccc(=O)n(-c5cccc(C(F)(F)F)c5)c4c3c2)cn1 | – | 329 nM (active)
18 | CC(=O)N1CCN(c2ccc(OCc3nn(C)c(C)c3-c3cccc4c(CCCOc5cc(C)c(Cl)c(C)c5)c(C(=O)O)n(Cc5cccnc5)c34)cc2)CC1 | -4.67 | –
19 | CC1(C)OC2CC3C4CC(F)C5=CC(=O)C=CC5(C)C4C(O)CC3(C)[C@]2(C(=O)CO)O1 (stereo not given in full) | 8 | –
20 | C[C@H](c1ccc(F)cc1CCCC(=O)O)N(c1cc(F)ccc1F)S(=O)(=O)c1ccc(Cl)cc1 | -3.4 | –

Row | Compound | activity change, negative = cytotoxic [%] | Potency
21 | COC(=O)[C@H](c1ccccc1Cl)N1CCc2sccc2C1 | 7.68 | –
22 | CNC(=O)[C@H](CC1=CN=C2C=CCC=C12)NC(=O)[C@@H](CC(=O)NO)CC(C)C | – | 1470 nM (active)
23 | CC1=C(CC(=O)O)c2cc(F)ccc2C1=Cc1ccc(S(C)=O)cc1 (stereo not given) | 10.4 | –
24 | Cc1csc(-c2nnc(Nc3ccc(Oc4ncccc4-c4ccnc(N)n4)cc3)c3ccccc23)c1 | -19.2 | –
25 | C[C@@H]1[C@H](O)[C@@H](C)C=CC=CC=CC=CC=CC=CC=C[C@H](O[C@@H]2O[C@H](C)[C@H](O)[C@H](N)[C@@H]2O)C[C@@H]2O[C@](O)(C[C@@H](O)C[C@@H](O)[C@H](O)CC[C@@H](O)C[C@@H](O)CC(=O)O[C@H]1C)C[C@H](O)[C@@H]2C(=O)O | -6.94 | –
26 | Cc1cnc(-c2cc(N3CCN(C(=O)CCS(C)(=O)=O)CC3)ncc2Cl)c(C)c1 | 8.61 | –
27 | CN(C)CCN(C)C(=O)c1ccc(NC(=O)Nc2ccc(-c3nc(N4CCOCC4)c4ccn(CC(F)(F)F)c4n3)cc2)cc1 | – | 369 nM (active)
28 | Nc1ncnc2c1ncn2[C@@H]1O[C@H](CO)[C@@H](O)[C@@H]1O | – | 11700 nM (active)
29 | COc1cc([C@@H]2c3cc4c(cc3[C@@H](O[C@@H]3O[C@@H]5CO[C@@H](C)O[C@@H]5[C@H](O)[C@@H]3O)[C@H]3COC(=O)[C@H]23)OCO4)cc(OC)c1O | – | 4650 nM (active)
30 | C[C@@H]1C[C@H]2[C@@H]3CCC4=CC(=O)C=C[C@]4(C)[C@@]3(F)[C@@H](O)C[C@]2(C)[C@@]1(O)C(=O)CO | -22.8 | –
31 | CC1(C)CC(=O)c2c(C(F)(F)F)nn(-c3ccc(C(N)=O)c(NC4CCC(O)CC4)c3)c2C1 (stereo not given) | – | 369 nM (active)
32 | C[C@@H]1O[C@@H](O[C@H]2CC[C@@]3(C)[C@H](CC[C@@H]4[C@H]3C[C@@H](O)[C@]3(C)[C@@H](C5=CC(=O)OC5)CC[C@]43O)C2)C[C@H](O)[C@@H]1O[C@H]1C[C@H](O)[C@H](O[C@H]2C[C@H](O)[C@@H](O)[C@@H](C)O2)[C@H](C)O1 (stereo in doubt) | – | 339 nM (active)
33 | C=CC(=O)Nc1cccc(Sc2nc(Nc3ccc(N4CCN(C)CC4)cc3)ncc2Cl)c1 | – | 9270 nM (active)
34 | O=C1NC(=O)C(c2cnc3ccccn23)=C1c1cn2c3c(cccc13)CN(C(=O)N1CCOCC1)CC2 | -26.9 | –
35 | CC(C)CN(C[C@H](O)[C@H](Cc1ccccc1)NC(=O)O[C@H]1CCOC1)S(=O)(=O)c1ccc(N)cc1 | -3.92 | –
36 | O=C1Nc2ccc(I)cc2C1=Cc1cc(Br)c(O)c(Br)c1 | – | 1170 nM (active)
37 | Cc1ccc(C(=O)N(CCCN)[C@@H](c2oc3cc(Cl)ccc3c(=O)c2Cc2ccccc2)C(C)C)cc1 | – | 23300 nM (active)
38 | CC1CNc2c(cccc2S(=O)(=O)N[C@@H](CCCN=C(N)N)C(=O)N2CC[C@@H](C)C[C@@H]2C(=O)O)C1 (stereo not given in full) | – | 20800 nM (active)
39 | CC[C@]1(O)C[C@H]2CN(CCC3=c4ccccc4=N[C]3[C@@](C(=O)OC)(c3cc4c(cc3OC)N(C)[C@H]3[C@@](O)(C(N)=O)[C@H](O)[C@]5(CC)C=CCN6CC[C@]43[C@@H]65)C2)C1 | -5.08 | –
40 | CCOC(=O)[C@H](CCc1ccccc1)N[C@@H](C)C(=O)N1CCCC1C(=O)O (stereo not given in full) | – | 7370 nM (active)
